A selection: hits, their analogues and other compounds. The true share with any hit is near 17%.
ClpP mod: qHTS Assay for Activators of ClpP. purified B. subtilis ClpP, FRET peptide cleavage, 20 min. ATP-dependent Clp protease proteolytic subunit (Bacillus subtilis (strain 168)), P80244. Potency, µM (highest dose often 57.5 µM). AID 651965, 2013. 340,000 compounds, 1.9% hits; active = well fitted falling curve with a large enough effect; inconclusive = small, poorly fitted or top-dose-only effect; inactive = no such curve, though single readings can be large or run the other way; note: the source files actives as falling curves though it sought activators and does not explain the sign; nearly all actives have a fitted effect of over 65% in size
Target sequence (P80244 whole entry, looked up): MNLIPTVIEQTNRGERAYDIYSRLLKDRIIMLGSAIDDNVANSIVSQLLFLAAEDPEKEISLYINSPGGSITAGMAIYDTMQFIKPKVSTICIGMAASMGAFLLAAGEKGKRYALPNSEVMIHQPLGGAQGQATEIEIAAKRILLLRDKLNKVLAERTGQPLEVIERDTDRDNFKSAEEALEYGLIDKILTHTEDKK
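Buffer: 100 mM Tris/HCl pH8, 100 mM KCl, 0.05% low protease BSA, 2.5% glycerol, 0.01% Tween-20. ClpP 10 microg/mL final; 20 min RT; delta FRET normalized to ADEP and DMSO controls.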
DT40 TDP1 no CPT: qHTS for Inhibitors of human tyrosyl-DNA phosphodiesterase 1 (TDP1): qHTS in cells in absence of CPT; DT40 Tdp1-/- hTDP1 cells, no CPT, ATP luminescence, 48 h; Potency, µM (highest dose often 46.2 µM), most hits filed as inhibitors; 420,000 compounds, 15% hits; note: nearly all actives have a fitted effect of over 55% in size
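Seeded 400 DT40-hTDP1 cells/well (vehicle DMSO, no 20 nM CPT); pinned compounds; ≥48 hr at 37 °C; CellTiter-Glo luminescence as viability measure.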
TDP1 cell CPT: growth inhibition of DT40 Tdp1-/-;hTDP1 cells with camptothecin (screen for TDP1 inhibitors); Potency, µM (series often up to 46.2 µM), most hits filed as inhibitors; 420,000 compounds, 12% hits; chicken DT40 Tdp1-/-;hTDP1 cells + 20 nM CPT, ATP luminescence, 48 h; note: nearly all actives have a fitted effect of over 55% in size
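Cell growth measured by CellTiter-Glo luminescence after a minimum 48 h, 37 C compound exposure with 20 nM CPT in Tdp1-knockout DT40 cells stably expressing hTDP1, seeded 400/well; qHTS titration format.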
TDP1 inh: inhibitors of human tyrosyl-DNA phosphodiesterase TDP1 | Q9NUW8 | recombinant TDP1, AlphaScreen DNA substrate cleavage | Potency, µM (series often up to 130 µM), most hits filed as inhibitors | 350,000 compounds, 0.28% hits; note: nearly all actives have a fitted effect of over 40% in size
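Recombinant E. coli-expressed Tdp1 (1 nM) preincubated with compound 15 min at RT, then 5'-biotin/3'-phosphotyrosine-FITC DNA substrate (15 nM) added for 5 min. AlphaScreen beads (10 ug/ml) added, 10 min RT; tyrosine-FITC cleavage read as signal loss.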
Large screens that a line does not name were inactive. Unless noted, calls come from the whole dose curve; as a rule, active = well fitted curve in the direction sought with a large enough effect; inconclusive = small, poorly fitted or top-dose-only effect, or another doubt; inactive = no such curve, though single readings can be large; an effect the other way counts as inactive or inconclusive.

COc1ccccc1NS(=O)(=O)c1cc(NC(=O)c2ccc(Cl)nc2)ccc1Cl	DT40 TDP1 no CPT 7.3µM, TDP1 cell CPT 9.2µM
CCn1cc(C(=O)NCc2cccc(F)c2)c(=O)c2cc(F)c(N3CCN(C(=O)c4ccco4)CC3)cc21	ClpP mod 25.1µM, DT40 TDP1 no CPT 8.2µM, TDP1 cell CPT 5.8µM
O=C(C1CCCCC1)N1C[C@H](n2cc(C3CC3)nn2)[C@@H](O)C[C@@H]1c1ccccc1	none (no result: TDP1 inh)
CC(C)CN1CCCC2(CCN(C(=O)c3ccco3)CC2)C1	none (no result: ClpP mod, TDP1 inh)
CCN1C(=O)[C@H]2[C@H]3CN=C(SCc4ccc(C)cc4)N3[C@@](C)(C(=O)OC)[C@H]2C1=O	DT40 TDP1 no CPT inconclusive
COc1ccc(CCNS(=O)(=O)c2ccc(N3CCCCS3(=O)=O)cc2)cc1	DT40 TDP1 no CPT 21µM, TDP1 cell CPT 23µM
O=C(Nc1cccc2ccccc12)C12CC3CC(C1)CC(n1cnc([N+](=O)[O-])n1)(C3)C2	DT40 TDP1 no CPT 26µM, TDP1 cell CPT 23µM
O=C(c1ccc(-c2ccccc2Cl)o1)N1CCCCCCC1	DT40 TDP1 no CPT 23µM, TDP1 cell CPT inconclusive (no result: ClpP mod, TDP1 inh)
C#CC(=O)N(c1ccc(OC)cc1OC)C(C(=O)NC1CCCC1)c1cccs1 (stereo not given)	DT40 TDP1 no CPT 2.1µM, TDP1 cell CPT inconclusive (no result: ClpP mod)
Cc1cc(C)cc(C(O)c2ncc(-c3ccc4ccccc4c3)[nH]2)c1 (stereo not given)	DT40 TDP1 no CPT inconclusive, TDP1 cell CPT 23.1µM (no result: TDP1 inh)
Cc1ccccc1CSc1nc2nc(C)c(Cc3ccccc3)c(C)n2n1	ClpP mod inconclusive, DT40 TDP1 no CPT 16µM
Cc1ccccc1CNC(=O)Cc1ccc(NC(=O)N2CCCCc3ccccc32)cc1	DT40 TDP1 no CPT 18µM, TDP1 cell CPT inconclusive
COc1ccccc1NC(=O)CN1CCCN(S(=O)(=O)c2ccc(Br)cc2)CC1	DT40 TDP1 no CPT inconclusive, TDP1 cell CPT inconclusive
Cc1nc2c(ccc3nc(NC(=O)c4ccc5c(c4)OCCO5)sc32)s1	DT40 TDP1 no CPT 18µM, TDP1 cell CPT 16µM (no result: TDP1 inh)
CCc1ccc(OCC(=O)Nc2ccc(Cl)c(-c3nc4ncccc4o3)c2)cc1	ClpP mod inconclusive, DT40 TDP1 no CPT inconclusive, TDP1 cell CPT inconclusive
O=C(Cn1ncc2c3ccccc3n(Cc3ccccc3F)c2c1=O)NCCc1ccc(Cl)cc1	TDP1 cell CPT inconclusive
CCOC(=O)c1c(-c2ccccc2)oc2ccc(O)c(CN3CCCC3)c12	DT40 TDP1 no CPT 21µM, TDP1 cell CPT 23µM
Cc1ccc(CN2C(=O)C(=O)c3cc(C)ccc32)cc1	DT40 TDP1 no CPT 0.65µM, TDP1 cell CPT 0.58µM
Cc1cccc(-n2ncc3c2CCCC3NC(=O)Cn2cccn2)c1C (stereo not given)	TDP1 cell CPT inconclusive
COC(=O)C1=COC(O[C@H]2OC(CO)[C@H](O)C(O)C2O)[C@H]2C1C(=O)C[C@@H]2C (stereo not given in full)	none (no result: ClpP mod)
O=S(=O)(Nc1cc2nc3ccccc3nc2n1Cc1ccccc1)c1ccc(Cl)cc1	DT40 TDP1 no CPT 23.1µM, TDP1 cell CPT inconclusive
O=C(Nc1ccc2c(c1)OCCO2)C1c2ccccc2OCC(=O)N1Cc1ccccc1 (stereo not given)	none (no result: TDP1 inh)
O=C1CCC/C1=c1\s/c(=C/c2cccnc2)c(=O)n1-c1ccccc1	DT40 TDP1 no CPT inconclusive, TDP1 cell CPT inconclusive (no result: TDP1 inh)
CN1CCN(C(=O)c2ccccc2NC(=O)c2ccccc2)CC1	none
CC1=CC(=C(c2ccc(N)cc2)c2ccc(N)cc2)C=CC1=N	DT40 TDP1 no CPT 2.99µM, TDP1 cell CPT 2.66µM (no result: TDP1 inh)
c1ccc(OCc2nnc(-c3ccccc3)o2)cc1	none (no result: ClpP mod)
Cc1ccc([N+](=O)[O-])cc1S(=O)(=O)N1CCn2cccc2C1c1ccccc1 (stereo not given)	DT40 TDP1 no CPT inconclusive, TDP1 cell CPT 21µM
Cc1cc(C)cc(NC(=O)CN2CCc3cc4c(cc3C2C)OCCCO4)c1 (stereo not given)	DT40 TDP1 no CPT inconclusive, TDP1 cell CPT inconclusive
COc1ccc(NS(=O)(=O)c2ccc(N3CCOCC3)c(N)c2)cc1	DT40 TDP1 no CPT 1.2µM, TDP1 cell CPT 2.6µM
CN1CCN(Cn2cc(/C=C/C(=O)c3ccccc3)c3ccccc32)CC1	DT40 TDP1 no CPT inconclusive
CCc1nc2c(OCCOc3ccc(F)cc3)cccn2c1N(C)C(=O)c1ccc(OC)cc1	DT40 TDP1 no CPT inconclusive, TDP1 cell CPT inconclusive (no result: TDP1 inh)
CCC(C)c1ccccc1NC(=O)CN(C)CCOc1ccc(Cl)cc1 (stereo not given)	DT40 TDP1 no CPT 23µM, TDP1 cell CPT inconclusive (no result: ClpP mod, TDP1 inh)

Source: PubChem (National Center for Advancing Translational Sciences (NCATS))
